The supplement of paper PMC10849652
Targets with a hit are over-represented here; the source holds about 8,800 in all. About 0.5% of all pairs of compound and target were hits. A number with no mark means an inactive call.

What was measured:
Assay in all cases: log2 fold change, soluble protein after heating vs DMSO (PISA); higher = thermal stabilisation; K562 lysate, 10 uM; active = over 0.2 and 3.5 SD of the protein, either way, in both replicates (recomputed)
[1] = compound: NCC(=O)Nc1ccc(-n2nc(C(F)(F)F)cc2-c2ccc3c(ccc4ccccc43)c2)cc1
In short: (§1)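 Soluble protein was defined as the supernatant remaining after 21,000xg for 90 min, following pooling of heated aliquots and adjustment to 0.5% NP-40 at 4°C. Before that, crude K562 extract at 1 mg/mL protein in PBS pH 7.4 with 1 mM MgCl2 was treated with 10 μM compound for 30 min and heated for 3 min across 48°C-58°C. Quantification used TMTpro 16plex LC-MS/MS with channel sums equalised, and values are log-two fold changes in thermal stability relative to solvent controls from duplicates.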

vorinostat = compound: O=C(CCCCCCC(=O)Nc1ccccc1)NO [vorinostat]
In short: as §1

silmitasertib = compound: O=C(O)c1ccc2c(c1)nc(Nc1cccc(Cl)c1)c1ccncc12 [silmitasertib]
In short: as §1

[2] = compound: O=C1NC(=O)C(c2cnc3ccccn23)=C1c1cn2c3c(cc(F)cc13)CN(C(=O)N1CCCCC1)CC2
In short: as §1

entospletinib = compound: c1cn2cc(-c3ccc4cn[nH]c4c3)nc(Nc3ccc(N4CCOCC4)cc3)c2n1 [entospletinib]
In short: as §1

Sequence of UniProt Q9GZR2 (Q9GZR2 whole entry, looked up): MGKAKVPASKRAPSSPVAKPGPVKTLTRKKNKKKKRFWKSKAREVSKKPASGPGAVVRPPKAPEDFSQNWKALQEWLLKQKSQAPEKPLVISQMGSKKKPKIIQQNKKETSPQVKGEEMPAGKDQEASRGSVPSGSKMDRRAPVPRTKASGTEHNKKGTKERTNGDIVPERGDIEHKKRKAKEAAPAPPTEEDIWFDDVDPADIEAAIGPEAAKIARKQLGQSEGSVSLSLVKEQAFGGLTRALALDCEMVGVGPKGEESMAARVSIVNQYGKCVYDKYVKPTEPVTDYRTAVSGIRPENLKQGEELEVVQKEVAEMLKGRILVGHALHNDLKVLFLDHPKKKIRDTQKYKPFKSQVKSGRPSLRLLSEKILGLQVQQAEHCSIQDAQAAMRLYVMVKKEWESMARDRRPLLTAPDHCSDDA
Sequence of UniProt Q6PCD5 (Q6PCD5 whole entry, looked up): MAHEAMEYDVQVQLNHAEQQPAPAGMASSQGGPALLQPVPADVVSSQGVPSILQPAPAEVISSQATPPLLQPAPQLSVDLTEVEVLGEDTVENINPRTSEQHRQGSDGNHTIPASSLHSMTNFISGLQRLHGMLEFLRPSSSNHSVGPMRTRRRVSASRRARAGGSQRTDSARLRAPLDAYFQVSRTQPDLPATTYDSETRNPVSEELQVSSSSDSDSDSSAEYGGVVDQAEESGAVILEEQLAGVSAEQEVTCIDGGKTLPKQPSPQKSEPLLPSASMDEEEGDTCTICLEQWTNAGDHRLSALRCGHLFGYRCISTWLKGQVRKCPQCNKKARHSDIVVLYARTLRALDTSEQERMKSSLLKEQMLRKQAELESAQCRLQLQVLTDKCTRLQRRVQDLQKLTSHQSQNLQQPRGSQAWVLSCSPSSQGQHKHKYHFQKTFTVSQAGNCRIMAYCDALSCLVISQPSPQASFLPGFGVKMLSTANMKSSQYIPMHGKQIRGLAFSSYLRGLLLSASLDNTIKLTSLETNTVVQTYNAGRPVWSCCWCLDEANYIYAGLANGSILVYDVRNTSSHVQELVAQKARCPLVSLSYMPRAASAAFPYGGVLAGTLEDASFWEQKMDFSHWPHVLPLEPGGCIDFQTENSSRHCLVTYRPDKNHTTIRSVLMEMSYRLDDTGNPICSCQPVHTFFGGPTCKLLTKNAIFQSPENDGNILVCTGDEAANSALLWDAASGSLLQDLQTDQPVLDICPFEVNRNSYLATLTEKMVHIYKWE
Sequence of UniProt Q6GYQ0 (Q6GYQ0 whole entry, looked up): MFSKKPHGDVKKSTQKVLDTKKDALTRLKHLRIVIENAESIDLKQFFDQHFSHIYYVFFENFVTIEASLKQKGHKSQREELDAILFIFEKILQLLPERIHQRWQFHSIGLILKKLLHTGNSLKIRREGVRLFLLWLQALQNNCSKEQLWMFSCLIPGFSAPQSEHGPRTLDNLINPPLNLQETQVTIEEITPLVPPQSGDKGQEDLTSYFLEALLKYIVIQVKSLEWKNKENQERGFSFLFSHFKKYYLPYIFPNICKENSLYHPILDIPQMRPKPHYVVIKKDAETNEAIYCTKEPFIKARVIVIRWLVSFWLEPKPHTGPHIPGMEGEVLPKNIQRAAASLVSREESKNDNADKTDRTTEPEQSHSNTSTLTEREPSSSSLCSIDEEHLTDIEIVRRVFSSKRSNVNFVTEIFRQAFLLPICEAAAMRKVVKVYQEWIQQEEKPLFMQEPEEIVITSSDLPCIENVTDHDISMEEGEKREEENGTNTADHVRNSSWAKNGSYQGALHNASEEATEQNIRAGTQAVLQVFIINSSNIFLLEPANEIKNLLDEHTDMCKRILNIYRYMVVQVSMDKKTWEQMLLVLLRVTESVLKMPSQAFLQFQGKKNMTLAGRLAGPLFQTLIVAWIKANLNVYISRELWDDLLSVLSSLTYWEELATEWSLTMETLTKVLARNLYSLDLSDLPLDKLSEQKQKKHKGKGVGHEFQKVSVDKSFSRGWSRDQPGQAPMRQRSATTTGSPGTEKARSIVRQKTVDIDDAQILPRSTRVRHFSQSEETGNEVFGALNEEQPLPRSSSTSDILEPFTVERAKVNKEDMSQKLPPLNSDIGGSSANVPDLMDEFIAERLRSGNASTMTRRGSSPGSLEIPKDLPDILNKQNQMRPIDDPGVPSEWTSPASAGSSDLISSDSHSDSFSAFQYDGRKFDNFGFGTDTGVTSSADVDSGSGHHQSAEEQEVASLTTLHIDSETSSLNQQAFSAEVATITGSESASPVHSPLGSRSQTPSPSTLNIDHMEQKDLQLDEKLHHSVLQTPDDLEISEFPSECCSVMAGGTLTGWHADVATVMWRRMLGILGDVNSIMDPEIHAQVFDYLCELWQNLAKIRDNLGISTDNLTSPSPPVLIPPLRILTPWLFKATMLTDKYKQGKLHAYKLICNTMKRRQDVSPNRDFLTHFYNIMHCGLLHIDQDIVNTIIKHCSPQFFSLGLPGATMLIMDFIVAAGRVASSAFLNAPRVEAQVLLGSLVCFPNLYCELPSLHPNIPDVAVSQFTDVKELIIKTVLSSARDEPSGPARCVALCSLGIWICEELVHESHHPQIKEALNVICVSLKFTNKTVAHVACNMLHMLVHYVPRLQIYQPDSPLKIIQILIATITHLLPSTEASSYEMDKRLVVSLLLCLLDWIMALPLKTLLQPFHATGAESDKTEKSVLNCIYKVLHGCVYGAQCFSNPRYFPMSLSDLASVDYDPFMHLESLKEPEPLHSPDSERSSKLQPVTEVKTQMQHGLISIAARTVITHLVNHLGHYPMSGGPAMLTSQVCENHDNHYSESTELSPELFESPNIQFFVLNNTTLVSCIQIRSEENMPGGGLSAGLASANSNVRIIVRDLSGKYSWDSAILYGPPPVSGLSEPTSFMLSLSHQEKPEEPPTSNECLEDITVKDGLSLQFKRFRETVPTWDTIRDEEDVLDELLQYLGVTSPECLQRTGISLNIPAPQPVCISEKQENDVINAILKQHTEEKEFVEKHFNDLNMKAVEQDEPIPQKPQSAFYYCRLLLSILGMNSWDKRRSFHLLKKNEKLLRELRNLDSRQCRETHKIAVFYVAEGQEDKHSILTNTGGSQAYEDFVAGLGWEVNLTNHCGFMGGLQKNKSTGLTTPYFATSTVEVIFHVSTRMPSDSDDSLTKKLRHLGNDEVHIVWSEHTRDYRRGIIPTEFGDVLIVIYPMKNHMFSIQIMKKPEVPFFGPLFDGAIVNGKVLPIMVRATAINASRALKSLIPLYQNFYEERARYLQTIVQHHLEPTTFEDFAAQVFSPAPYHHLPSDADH
Sequence of UniProt Q96HR9 (Q96HR9 whole entry, looked up): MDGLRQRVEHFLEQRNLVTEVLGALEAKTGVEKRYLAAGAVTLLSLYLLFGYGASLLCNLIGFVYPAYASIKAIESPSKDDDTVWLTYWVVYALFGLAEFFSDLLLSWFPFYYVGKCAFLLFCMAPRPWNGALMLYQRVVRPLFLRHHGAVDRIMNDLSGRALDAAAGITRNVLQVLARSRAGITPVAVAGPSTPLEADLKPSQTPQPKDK
Sequence of UniProt Q9UPW6 (Q9UPW6 whole entry, looked up): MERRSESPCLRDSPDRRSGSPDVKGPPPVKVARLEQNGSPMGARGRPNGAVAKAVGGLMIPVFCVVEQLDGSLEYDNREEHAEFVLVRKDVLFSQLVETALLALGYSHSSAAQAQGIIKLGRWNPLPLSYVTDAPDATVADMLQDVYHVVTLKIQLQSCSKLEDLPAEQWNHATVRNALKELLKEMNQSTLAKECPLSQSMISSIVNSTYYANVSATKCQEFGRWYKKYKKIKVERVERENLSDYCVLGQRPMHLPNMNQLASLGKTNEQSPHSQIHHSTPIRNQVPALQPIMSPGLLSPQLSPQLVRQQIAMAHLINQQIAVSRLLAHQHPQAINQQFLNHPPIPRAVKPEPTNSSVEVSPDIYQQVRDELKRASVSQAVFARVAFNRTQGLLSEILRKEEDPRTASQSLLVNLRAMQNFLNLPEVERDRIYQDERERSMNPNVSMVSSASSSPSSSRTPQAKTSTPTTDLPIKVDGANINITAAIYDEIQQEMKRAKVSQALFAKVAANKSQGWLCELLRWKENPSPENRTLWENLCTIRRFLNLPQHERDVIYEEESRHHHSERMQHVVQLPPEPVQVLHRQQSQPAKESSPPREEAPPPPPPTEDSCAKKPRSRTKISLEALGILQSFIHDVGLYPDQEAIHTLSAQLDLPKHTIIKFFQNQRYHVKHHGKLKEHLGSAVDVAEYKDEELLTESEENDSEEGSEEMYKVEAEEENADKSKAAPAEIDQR
Sequence of UniProt P31949 (P31949 whole entry, looked up): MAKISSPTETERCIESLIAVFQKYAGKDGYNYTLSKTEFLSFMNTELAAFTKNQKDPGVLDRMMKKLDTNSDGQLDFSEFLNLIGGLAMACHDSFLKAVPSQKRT

| Target | log2 fold change [1] | log2 fold change (vorinostat) | log2 fold change (silmitasertib) | log2 fold change [2] | log2 fold change (entospletinib) |
| --- | --- | --- | --- | --- | --- |
| RPS4X (UniProt P62701) | 0.008 | 0.106 | 0.028 | 0.015 | 0.016 |
| SATB2 (UniProt Q9UPW6) | 0 | -0.347 (active) | 0.051 | -0.024 | 0.036 |
| REEP6 (UniProt Q96HR9) | -0.031 | 0.068 | -0.083 | -0.028 | -0.059 |
| RFWD3 (UniProt Q6PCD5) | 0.089 | -0.444 (active) | 0.061 | -0.027 | 0.043 |
| REXO4 (UniProt Q9GZR2) | 0.03 | -0.127 | 0.05 | -0.035 | 0.067 |
| S100A11 (UniProt P31949) | -0.085 | 0.106 | -0.057 | 0.046 | -0.045 |
| RALGAPA1 isoform 6 (UniProt Q6GYQ0) | 0.047 | 0.034 | -0.054 | -0.027 | -0.022 |
| RPS29 (UniProt P62273) | -0.105 | 0.145 | -0.03 | 0.205 | -0.085 |
| S100A6 (UniProt P06703) | 0.064 | 0.136 | -0.036 | -0.071 | -0.005 |
